This is a sample that favours compounds with a hit; in the whole collection about 1.7% have one here.
HTR5A ag ctr – HTR5A agonists in luminescence cell assay, primary screen, counter-screen for OPRM1-OPRD1 heterodimer agonist project, full-deck HTS; 0.61% of 340,000 active; cell-based; AID 504692, 2011; activation, % at 9.3 µM; in the data active = activation mostly above about 9.5%, no sharp cut-off; inactive = mostly below about 7.6%;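 also: 0% = cells with vehicle only and 100% = reference agonist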
Target sequence (P47898 whole entry, looked up): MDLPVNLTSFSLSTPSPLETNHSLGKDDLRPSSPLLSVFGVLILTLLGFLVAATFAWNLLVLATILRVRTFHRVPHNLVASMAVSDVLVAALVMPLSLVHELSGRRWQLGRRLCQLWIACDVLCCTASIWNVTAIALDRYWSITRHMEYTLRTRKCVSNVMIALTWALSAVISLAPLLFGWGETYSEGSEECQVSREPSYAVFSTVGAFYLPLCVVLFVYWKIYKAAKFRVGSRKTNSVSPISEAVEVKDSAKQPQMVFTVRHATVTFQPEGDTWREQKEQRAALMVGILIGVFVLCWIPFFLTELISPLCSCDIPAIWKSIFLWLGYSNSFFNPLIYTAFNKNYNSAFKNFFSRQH
HTR5A inv ctr – HTR5A inverse agonists in luminescence cell assay, primary screen, counter-screen for OPRM1-OPRD1 heterodimer inverse agonist project, full-deck HTS. 5-hydroxytryptamine receptor 5A (Homo sapiens), P47898. HTR5A cell line, inverse agonism. inhibition, % at 9.3 µM. 0.083% of 340,000 active; in the data active = inhibition mostly above about 23%, no sharp cut-off; inactive = mostly below about 18%;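 also: 0% = cells with DMSO and 100% = no-cell wells with DMSO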
V-ATPase pH – regulators of yeast V-ATPase proton pumping, primary screen, pHLuorin cytosolic pH fluorescence; S. cerevisiae; response, % at 10 µM; 0.37% of 350,000 active; AID 504577, 2011; in the data active = response mostly above about 7.3%, no sharp cut-off; inactive = mostly below about 5.4%; also: actives read high
OPRM1-OPRD1 ag – agonists of OPRM1-OPRD1 heterodimerization, primary screen, cell-based, luminescence; Mu-type opioid receptor (Homo sapiens) + Delta-type opioid receptor (Homo sapiens), …; cells; activation, % at 9.3 µM; 0.3% of 340,000 active; in the data active = activation above about 18%;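 also: 0% = vehicle-treated cells and 100% = reference agonist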
MOR-DOR inv ag – inverse agonists of MOR-DOR heterodimerization, primary screen, cell-based, luminescence; Mu-type opioid receptor (Homo sapiens) + Delta-type opioid receptor (Homo sapiens), …; cell-based MOR-DOR heterodimer luminescence, inverse agonism; inhibition, % at 9.3 µM; 0.21% of 340,000 active; in the data active = inhibition above about 22%, passing the limit was not always enough;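 also: 0% = cells with DMSO and 100% = wells without cells with DMSO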
MIN6 prolif-1 – inducers of MIN6 beta-cell proliferation, primary screen, ATP luminescence, uHTS. proliferation, % at 10 µM. 0.29% of 330,000 active. MIN6 cells proliferation, ATPlite luminescence, 48 h; cells starved in 0.2% serum; 100% = growth in 10% serum. AID 2380, 2010;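 active = compounds whose signal lies at least 3.5 SD above the mean of all wells on their plate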;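 also: 0% = DMSO-treated cells in low-serum medium and 100% = 10% serum control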
MIN6 prolif-2 – inducers of beta-cell proliferation in MIN6, confirmation, MIN6 cells, mouse; ATPlite luminescence, 48 h; cells kept in 0.2% serum; scaled between 0.2% and 10% serum; 920 tested, under 10 active; AID 463095, 2010; proliferation increase, % at 50 µM; shares compounds with MIN6 prolif-1;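 active = proliferation increase above 40% at any of the four tested concentrations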
* = called active by the depositor.

CCCc1nc2ccc(NC(=O)c3cccs3)cc2c(=O)n1Cc1ccccc1Cl was read as HTR5A ag ctr -3, HTR5A inv ctr 13, V-ATPase pH 4, OPRM1-OPRD1 ag 0, MOR-DOR inv ag -2 and MIN6 prolif-1 0.
For COc1ccccc1N(CC(=O)NC1CCCCC1)S(=O)(=O)c1cccs1 the results were HTR5A ag ctr -5, HTR5A inv ctr 17, V-ATPase pH 1, OPRM1-OPRD1 ag -3, MOR-DOR inv ag 14 and MIN6 prolif-1 3.
`COc1cc2[nH]c(=O)n(CCCCCC(=O)NC3CCCC3)c(=O)c2cc1OC` gave HTR5A ag ctr 5, HTR5A inv ctr -13, V-ATPase pH 3, OPRM1-OPRD1 ag -2, MOR-DOR inv ag 11, MIN6 prolif-1 5.7* and MIN6 prolif-2 -2.
O=C(NNC(=O)C1CCCO1)c1ccc(Cl)cc1 (stereo not drawn) was read as HTR5A ag ctr 0, HTR5A inv ctr 3, V-ATPase pH 3, OPRM1-OPRD1 ag -2, MOR-DOR inv ag 10, MIN6 prolif-1 8.5* and MIN6 prolif-2 -2.
Screening CSCC[C@H](NC(=O)[C@H]1N2C(=O)c3ccccc3C2SC1(C)C)C(=O)NCc1ccncc1 (stereo partly drawn) returned HTR5A ag ctr 1, HTR5A inv ctr 0, V-ATPase pH 0, OPRM1-OPRD1 ag -3, MOR-DOR inv ag 15 and MIN6 prolif-1 2.
Cc1[nH]c2ccc(C(=O)OC(C)C(=O)NC3CCCCC3C)cc2c1C (stereo not drawn) was read as HTR5A ag ctr 1, HTR5A inv ctr -2, V-ATPase pH 1, OPRM1-OPRD1 ag 0, MOR-DOR inv ag 1, MIN6 prolif-1 13* and MIN6 prolif-2 -6.
`CC1=C(c2ccccc2)C(=S)NC(C)(C)C1` gave HTR5A ag ctr 0, HTR5A inv ctr -7, V-ATPase pH 5, OPRM1-OPRD1 ag -3, MOR-DOR inv ag 13, MIN6 prolif-1 5.6* and MIN6 prolif-2 -2.
c1ccc2c(c1)NC1(CCCCCC1)n1c-2nc2ccccc21 was read as HTR5A ag ctr 7, HTR5A inv ctr 5, V-ATPase pH -3, OPRM1-OPRD1 ag -3, MOR-DOR inv ag 15 and MIN6 prolif-1 2.
`COC(=O)c1sccc1Oc1c(Cl)cccc1[N+](=O)[O-]` gave V-ATPase pH -1 and MIN6 prolif-1 -3.
For CCN(CC)CCCC1(CN)OCCc2ccccc21 (stereo not drawn) the results were HTR5A ag ctr 4, HTR5A inv ctr -11, V-ATPase pH -4, OPRM1-OPRD1 ag -1, MOR-DOR inv ag 5, MIN6 prolif-1 8.4* and MIN6 prolif-2 0.
CCOc1ncccc1C(=O)Nc1ccc(C)cn1 was read as HTR5A ag ctr -1, HTR5A inv ctr 2, V-ATPase pH 3, OPRM1-OPRD1 ag -1, MOR-DOR inv ag 6, MIN6 prolif-1 11* and MIN6 prolif-2 2.
Screening COc1ccc(S(=O)(=O)N2CCOCC2)cc1NC(=O)CCCSc1ccccc1 returned V-ATPase pH 2.
For O=C(NNC1=NCCC1)c1cccc(Br)c1 the results were HTR5A ag ctr -2, HTR5A inv ctr -17, V-ATPase pH 7, OPRM1-OPRD1 ag 0, MOR-DOR inv ag 1, MIN6 prolif-1 9.7* and MIN6 prolif-2 4.
For CSc1ccccc1NC(=O)CN(C)C(=O)C(C)SCc1nc2sc(C)c(C)c2c(=O)[nH]1 (stereo not drawn) the results were HTR5A ag ctr -5, HTR5A inv ctr 14, V-ATPase pH -2, OPRM1-OPRD1 ag -2 and MOR-DOR inv ag 7.
Screening c1cncc(-c2nc(N3CCOCC3)c3ccccc3n2)c1 returned HTR5A ag ctr 5, HTR5A inv ctr -18, V-ATPase pH 4, OPRM1-OPRD1 ag -1, MOR-DOR inv ag 6, MIN6 prolif-1 4.8* and MIN6 prolif-2 2.
For Cc1occc1C(=O)N/N=C/c1ccc(OCc2ccccc2)cc1 the results were HTR5A ag ctr 3, HTR5A inv ctr -5, V-ATPase pH 0, OPRM1-OPRD1 ag 6, MOR-DOR inv ag -29 and MIN6 prolif-1 -1.
For CC(OCC(O)CN(C)Cc1nc2ccccc2c(=O)[nH]1)c1ccc(Cl)cc1 (stereo not drawn) the results were HTR5A ag ctr 1, HTR5A inv ctr -2, V-ATPase pH -2, OPRM1-OPRD1 ag 2, MOR-DOR inv ag -10 and MIN6 prolif-1 -1.
For COc1ccc(NC(=O)N2CCCC(c3nc(-c4ccc(OC)cc4)no3)C2)cc1 (stereo not drawn) the results were HTR5A ag ctr 0, HTR5A inv ctr 0, V-ATPase pH -2, OPRM1-OPRD1 ag 0, MOR-DOR inv ag 1 and MIN6 prolif-1 2.
Screening CCC(=O)N1N=C(c2cccs2)CC1c1ccc(C)cc1 (stereo not drawn) returned HTR5A ag ctr -2, HTR5A inv ctr 8, V-ATPase pH -2, OPRM1-OPRD1 ag 1, MOR-DOR inv ag -6, MIN6 prolif-1 7.8* and MIN6 prolif-2 -6.
Screening COc1ccc(S(=O)(=O)Nc2ccccn2)cc1 returned HTR5A ag ctr 2, HTR5A inv ctr -3, V-ATPase pH -1, OPRM1-OPRD1 ag -1, MOR-DOR inv ag 3 and MIN6 prolif-1 3.
`COc1cccc(C(=O)/C=C2\NCCc3cc(OC)c(OC)cc32)c1` gave HTR5A ag ctr 0, HTR5A inv ctr -1, V-ATPase pH 1, OPRM1-OPRD1 ag 0, MOR-DOR inv ag 1, MIN6 prolif-1 16* and MIN6 prolif-2 -4.
For Brc1cccc(-c2nnc(SCc3ccon3)n2-c2ccccc2)c1 the results were HTR5A ag ctr 1, HTR5A inv ctr -3, V-ATPase pH -3, OPRM1-OPRD1 ag -1, MOR-DOR inv ag 7, MIN6 prolif-1 12* and MIN6 prolif-2 -6.
COc1cccc2c1OC1(N3CCOCC3)CCCCC1C2C[N+](=O)[O-] (stereo not drawn) was read as V-ATPase pH 0.
For CCOc1ccc(-c2nnc3ccc(SCC(=O)N4CCCCC4)nn23)cc1 the results were HTR5A ag ctr 0, HTR5A inv ctr 0, V-ATPase pH -2, OPRM1-OPRD1 ag -3, MOR-DOR inv ag 17, MIN6 prolif-1 12* and MIN6 prolif-2 5.
